Active and inactive are the calls of the source. How the calls were made is not given here.
Potency means the concentration at half of the fitted maximal effect.

For the assay, the system named is HIV-1 nucleocapsid protein NCp7 (binding to TG oligonucleotide). Nature of the assay: HIV Nucleocapsid (AID 346).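 Further: potency is for inhibitors that block NC binding and lower polarization.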 To be noted: HIV-1 NC / fluorescein-TGTGTGTG probe, fluorescence polarization. The essentials: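 Reagents dispensed (10 nM TG4xF, 100 nM HIV-1 NC), plates spun, compounds pin-transferred, then incubated 1 hr at room temperature before FP imaging. Buffer: Hepes pH 7.5, 250mM NaCl, 1uM ZnCl2, 100 uM TCEP, 5 mM 2-mercaptoethanol.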
Background: Fluorescence polarisation rises when a labelled molecule tumbles more slowly, as on binding a larger partner.
As to `COc1ccccc1-c1cc(NCc2ccccc2)ncn1`, the Potency is > 20 µM (inactive).
The value for `Cn1c(=O)c(-c2ccccc2)nc2cnc(N3CCNCC3)nc21` was > 20 µM (inactive); that for `CS(=O)(=O)N1CCC2(CCCN(c3ccccn3)C2)CC1` was > 20 µM (inactive); that for `FC(F)(F)c1ccccc1-c1cc(NCc2cccnc2)ncn1` was > 20 µM (inactive).
The same measure for `COCCn1c(=O)c(-c2ccc(OC)cc2)nc2cnc(Nc3cccc(OC)c3)nc21`: 8.97 µM (active); for `COc1ccccc1CN1CC2(CCN(S(C)(=O)=O)CC2)C1`: > 20 µM (inactive).
The value for `Cc1cnc(CNc2ncncc2-c2cccc(NS(C)(=O)=O)c2)cn1` was > 20 µM (inactive); that for `Cc1cnc(CNc2ccnc(-c3cccnc3)n2)cn1` was > 20 µM (inactive); that for `COc1ccc(NC(=O)N2CC3(CCN(C(=O)c4cccn4C)CC3)C2)cc1` was > 20 µM (inactive).
With `CC(=O)N1CCC2(CC1)CN(c1ccccn1)C2`, the Potency is > 20 µM (inactive).
The value for `COc1cccc(Cn2c(=O)c(-c3cn(C)c4ccccc34)nc3cncnc32)c1` was > 20 µM (inactive); that for `Cc1noc(C)c1-c1nccc(NCc2ccccc2)n1` was > 20 µM (inactive).
With `N#Cc1cccc(-c2cncnc2-n2ccnc2)c1`, the Potency is > 20 µM (inactive).
The value for `COc1ccc(NC(=O)N2CCC3(CC2)CCN(C(=O)c2cnccn2)CC3)cc1` was > 20 µM (inactive); that for `COc1ccccc1-c1nc(NCc2ccccc2)c2ccccc2n1` was > 20 µM (inactive).
The same measure for `CCNc1ncc2nc(C)c(=O)n(C[C@H]3CCCO3)c2n1`: > 20 µM (inactive); for `COc1ccc(-n2c(=O)c(-c3cn(C)c4ccccc34)nc3cnc(OC)nc32)cc1`: > 20 µM (inactive).
The value for `COc1ccc(CNc2nc(-c3ccccc3OC)nc3ccccc23)c(OC)c1` was > 20 µM (inactive); that for `CN1CCN(c2ncc3nc(-c4cc(F)cc(F)c4)c(=O)n(C4CC4)c3n2)CC1` was > 20 µM (inactive).
On to `O=C(Oc1ccccc1)N1CCC2(CCCN(c3cccc(-c4ccccc4)c3)C2)CC1`, for which the Potency is > 20 µM (inactive).
For the compound `O=S(=O)(c1ccccc1)N1CCC[C@@]2(CCN(Cc3nccs3)C2)C1`, the Potency is > 20 µM (inactive).
The value for `N#Cc1cccc(NC(=O)N2CC3(CCN(C(=O)c4ccco4)CC3)C2)c1` was > 20 µM (inactive); that for `COc1cccc(-c2nc(NCc3ccc(OC)cc3OC)c3ccccc3n2)c1` was > 20 µM (inactive).
The same measure for `COc1ccccc1CN1CCC2(CCNCC2)CC1`: > 20 µM (inactive); for `CN(C)C(=O)c1ccc(-c2nc(N(C)Cc3ccco3)c3ccccc3n2)cc1`: > 20 µM (inactive).
The value for `COc1ccccc1CN1CC[C@@]2(CCCN(C(=O)c3cccc(F)c3)C2)C1` was > 20 µM (inactive); that for `CN(C)c1ccc(-c2nccc(NCc3ccccc3)n2)cc1` was > 20 µM (inactive).
Take `COc1ccc(NC(=O)N2CCC3(CC2)CCN(S(=O)(=O)c2ccccc2)CC3)cc1`: the Potency is > 20 µM (inactive).
The same measure for `CS(=O)(=O)Nc1cccc(-c2ccc3ncnc(N4CCOCC4)c3c2)c1`: > 20 µM (inactive).
With `COc1ccc(-n2c(=O)c(-c3cccc(C#N)c3)nc3cnc(N4CCNCC4)nc32)cc1`, the Potency is > 20 µM (inactive).
The value for `CN1CCN(c2ncncc2-c2ccoc2)CC1` was > 20 µM (inactive); that for `O=c1cnc2cnc(N3CCNCC3)nc2n1Cc1cccs1` was > 20 µM (inactive).
Take `CCNc1ncc2nc(CCc3ccccc3)c(=O)n(Cc3ccc(F)cc3)c2n1`: the Potency was > 4 µM (inactive).
The same measure for `O=S(=O)(c1ccccc1)N1CCC2(CCCN(Cc3ccncc3)C2)CC1`: > 20 µM (inactive); for `COc1ccc(CNc2ccnc(-c3cccc(C#N)c3)n2)c(OC)c1`: > 20 µM (inactive).
Regarding `COCC(=O)N1CCC2(CCCN(C(=O)Nc3ccc(OC)cc3)C2)CC1`, the Potency was > 20 µM (inactive).
As to `c1nc(NCCN2CCOCC2)c2cc(-c3ccoc3)ccc2n1`, the Potency was > 20 µM (inactive).
The value for `COc1cccc(Nc2ncc3nc(-c4cc(F)cc(F)c4)c(=O)n(C4CC4)c3n2)c1` was > 4 µM (inactive); that for `CC(C)CN1CCCC2(CCN(C(=O)c3cc(C(F)(F)F)cc(C(F)(F)F)c3)CC2)C1` was > 20 µM (inactive); that for `COc1ccccc1-c1cc(NCc2cccc(C)c2)ncn1` was > 20 µM (inactive).

(Values after PubChem BioAssay (NCATS).)
